Measurements: PubChem BioAssay AID2685 (National Center for Advancing Translational Sciences (NCATS), 2010)
The campaign covered roughly 320,000 compounds. About 2,100 (0.66%) were called active. Roughly 53% stayed inconclusive and do not appear here. Calls come from the whole dose curve; as a rule, active = well fitted inhibition curve with a large enough effect in the signal ratio, with a control signal flat (not every such curve was filed as active); inconclusive = small, poorly fitted or top-dose-only effect, or effect the other way, or a change in a side signal; inactive = flat fitted curve, though single readings scatter; the % refers to the signal ratio. The list comes from a sample in which actives are over-represented; it also holds similar structures and randomly drawn compounds.

Test: qHTS Assay for Lipid Storage Modulators in Drosophila S3 Cells;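 for cell number change: cells counted by Cell Tracker Red CMTPX staining in the red channel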
Details: BODIPY lipid droplet fluorescence, 18-24 h, cells fed with added oleic acid; cell number change: measured here: cell count max response; series mostly up to 46.1 µM
Procedure, shortened: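 Laser-scanning cytometry quantifies lipid droplet accumulation (500–530 nm total intensity; droplet/cell object ratio) in oleic acid-fed (400 uM added) Drosophila S3 cells treated with a concentration series. 20 uM Triacsin C defined 100% inhibition.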
Potency is the fitted concentration of half-maximal effect.

Row | SMILES | Potency | cell number change
1 | COC(=O)C1=C(C)N=C2SC(C#N)=C(N)N2C1c1cccc(OC)c1 (stereo not given) | inactive | -6.05%
2 | O=c1[nH]cnc2c1cnn2Cc1ccccc1Cl | inactive | –
3 | CC(=O)Nc1cccc(NC(=O)c2ccccc2OCc2ccccc2)c1 | 0.103 µM (active) | 4.05%
4 | O=C(N/N=C/c1sc(N2CCOCC2)nc1-c1ccccc1)c1cccc(S(=O)(=O)N2CCCC2)c1 | inactive | 111%
5 | COc1cc(C(=O)NCC(=O)NC(C)CCc2ccccc2)cc(OC)c1OC (stereo not given) | inactive | -6.74%
6 | COC(=O)C1=C(C)NC2=C(C(=O)c3ccccc32)C1c1cccc(OC)c1 (stereo not given) | inactive | -11.6%
7 | COc1ccccc1C1NC(=O)NC(C)=C1C(=O)OCc1ccccc1 (stereo not given) | inactive | 8.03%
8 | O=C1C(=O)N(CCN2CCOCC2)C(c2cccnc2)/C1=C(/O)c1ccccc1 (stereo not given) | inactive | 0.678%
9 | COc1cccc(CNC(=O)C2CCN(S(=O)(=O)N3CCC4(CC3)OCCO4)CC2)c1 | inactive | 8.33%
10 | Cc1c(CN2CCCC(C(=O)c3cccc(OC(C)C)c3)C2)c(=O)n(-c2ccccc2)n1C (stereo not given) | inactive | 1.94%
11 | Fc1cccc(NC(=S)N2CCc3ccccc32)c1 | inactive | -4.05%
12 | N#Cc1ccc(OCc2ccc(C(=O)O)o2)cc1 | inactive | -20.7%
13 | COc1ccc(C2CC(c3cccs3)=NN2C(=O)CSc2nc3ccccc3o2)cc1 (stereo not given) | 9.2 µM (active) | -8.56%
14 | COc1ccc(N2C(=O)C3CCCN3C2=O)cc1 (stereo not given) | 18.4 µM (active) | 13.7%
15 | COc1cccc(NC(=O)CSc2nnnn2C2CCCC2)c1 | 8.2 µM (active) | -5.13%
16 | Cc1nnc2n1CCCCC2 | inactive | 4.65%
17 | O=C(Nc1ccc(N2CCCC2)c(Cl)c1)c1ccco1 | inactive | -15.9%
18 | Cc1cc(=O)oc2cc(OCC(=O)OCC(=O)Nc3ccc(C(N)=O)cc3)ccc12 | inactive | 4.9%
19 | CCOc1ccc2nc(N3C(=O)/C(=C/c4ccccc4)NC3=S)sc2c1 | 9.2 µM (active) | -2.65%
20 | Cn1c(=O)n(C)c2cc(CN3C(=O)OC(C)(C)C3(C)O)ccc21 (stereo not given) | inactive | –

Row | SMILES | Potency | cell number change
21 | c1ccc2c(c1)CCc1c(-c3ccncc3)n[nH]c1-2 | 18.4 µM (active) | 7.47%
22 | COc1ccc(CCNC(=O)Cn2cccc2C(=O)c2ccccc2)cc1OC | 25.9 µM (active) | -21.4%
23 | Cc1ccc(S(=O)(=O)N2CCCCC2CCNC(=O)C(=O)NCc2ccccc2)cc1 (stereo not given) | inactive | –
24 | Cc1ccc(CNC(=O)c2cc(C3CC3)nc3c2cnn3C(C)C)cc1 | inactive | -11.5%
25 | CN1CCN(CC(=O)Nc2nc(-c3c[nH]c4ccccc34)cs2)CC1 | inactive | -11.4%
26 | O=C(C1CSC2(c3ccc(F)cc3)CCC(=O)N12)N1CCCCCC1 (stereo not given) | 18.4 µM (active) | -5.6%
27 | COc1ccc(OCCCn2ccnc2)cc1 | inactive | -3.82%
28 | N#C/C(=C\c1cccs1)C(=O)Nc1ccccn1 | inactive | 9.59%
29 | CN(Cc1ccccc1)c1nnc(N)s1 | inactive | -2.39%
30 | CCCNC(=O)COC(=O)c1ccc(N2CCCC2)c([N+](=O)[O-])c1 | inactive | 10%
31 | CN(Cc1c(F)cccc1Cl)C(=O)c1ccc2ccccc2n1 | inactive | 19.7%
32 | CCOC(=O)N1CCN(C(=O)c2ccc3c(=O)n(CCc4ccc(OC)c(OC)c4)c(=O)[nH]c3c2)CC1 | 1.3 µM (active) | 12.7%
33 | CC(=Nc1ccc(O)cc1)c1sc2ccccc2c1O | inactive | 0.835%
34 | C1CCC(Nc2nc3nonc3nc2N2CCSCC2)C1 | inactive | -7.42%
35 | Cc1nc2c(-c3ccccc3)cnn2c(N2CCOCC2)c1C | 2.91 µM (active) | -16.7%
36 | CCc1nn(CC(=O)NCCCN(CC)CC)c(=O)c2cc3sc(C)cc3n12 | inactive | 7.9%
37 | COc1ccc(-n2ncc3c2CC(C)(C)CC3NC(=O)c2ccnn2C)cc1 (stereo not given) | 14.6 µM (active) | -19.1%
38 | CC1CCCN(CCC(=O)c2ccc(Br)cc2)C1 (stereo not given) | inactive | -9.39%
39 | O=C(Nc1cccc(O)c1)c1ccccc1 | inactive | –
40 | CCc1ccc(OCCn2ccnc2)cc1 | inactive | -22.2%

Row | SMILES | Potency | cell number change
41 | COc1ccc(CCNC(=O)C(=O)Nc2nccs2)cc1OC | inactive | –
42 | COc1cc2c(cc1OC)CN(c1nc(-c3cccnc3)nc3ccccc13)CC2 | inactive | 13.3%
43 | Clc1ccc(N2CCN(Cc3ccco3)CC2)cc1 | inactive | 9.59%
44 | CC(=O)c1cccc(NC(=O)N2CCCCCC2)c1 | inactive | -8.42%
45 | COc1ccc(C(=O)Oc2cc(/C=N/NS(=O)(=O)c3ccccc3)ccc2OC)cc1 | inactive | -2.45%
46 | CCC(C)C(NC(=O)c1ccc(Cl)cc1)C(=O)O (stereo not given) | inactive | -1.98%
47 | O=C(c1ccccc1)N1CCN(S(=O)(=O)N2CCCCCC2)CC1 | inactive | 22.9%
48 | CC(C)(C)c1ccc(NC(=O)c2cc[n+]([O-])cc2)cc1 | inactive | 27.8%
49 | CCOc1ccc(CCNC(=O)c2nnc(Cc3ccc(F)cc3)o2)cc1OCC | inactive | -1.72%
50 | CCOC(=O)c1c(NC(=O)COC(=O)c2cc(OC)c(OC)cc2[N+](=O)[O-])sc(C)c1CC | inactive | -0.918%
51 | CCOc1ccc(N2CC(C(=O)NCc3nnnn3-c3ccc(C)c(C)c3)CC2=O)cc1 (stereo not given) | inactive | 12.6%
52 | CC(C)C[C@H](NC(=O)c1nc[nH]c1C(=O)N(C)Cc1ccccc1)C(=O)OC(C)(C)C | inactive | -15.1%
53 | c1ccc(-c2nnc(-c3ccccc3)o2)cc1 | inactive | 0.828%
54 | O=C(NCCCn1ccnc1)c1cc2cc([N+](=O)[O-])ccc2oc1=O | inactive | 15.7%
55 | CC(C)n1cnnc1SCC(=O)Nc1cccc(S(=O)(=O)N(C)c2ccccc2)c1 | inactive | -11.3%
56 | Cc1ccc(-c2nc(C)sc2CC(=O)Nc2cccc(C)c2C)cc1 | inactive | 6.08%
57 | COc1ccc(N2C(=S)NC3CS(=O)(=O)CC32)cc1 (stereo not given) | inactive | 0.125%
58 | CN1C(=O)C(O)(CC(=O)/C=C\c2ccc3c(c2)OCO3)c2ccccc21 (stereo not given) | 0.366 µM (active) | -43.9%
59 | O=C(CSc1nc2ccccc2o1)N1N=C(c2cccs2)CC1c1ccc(F)cc1 (stereo not given) | inactive | -17.4%
60 | COc1cc(/C=C2\C(=N)N3N=CSC3=NC2=O)ccc1OS(=O)(=O)c1ccccc1[N+](=O)[O-] | inactive | -11.4%
